# Measurements: PubChem BioAssay
# Activity calls are given as the source filed them.
# Tests used:
# [1] = tested on: PRMT1 (protein arginine N-methyltransferase 1); assay: PRMT1 binders on small-molecule microarrays, primary screen, biochemical, small-molecule microarray, 635 nm fluorescence (AID 1088); conditions: small-molecule microarray binding, higher = more signal;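 note: binding of Prmt1 protein to compounds spotted on small-molecule microarray slides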
# [2] = yeast growth modulation, basal conditions, primary screen, YJM789 clinical isolate, OD600, 24 h (AID 1089);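 note: growth of clinical yeast isolate S. cerevisiae YJM 789 seeded 1000 cells per well; test concentration not given here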; conditions: S. cerevisiae YJM789 growth, higher = more signal, called active from +8 up or from −8 down
# [3] = fission yeast growth modulation, primary screen, strain 972, OD600, 24 h, no modulator (AID 1090);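 note: basal condition with compound alone and no growth modifier present; test concentration not given here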; conditions: S. pombe 972 growth, higher = more signal, called active from +8 up or from −8 down
# [4] = S. cerevisiae growth modulation with rapamycin, primary screen, strain BY4716, OD600, 96 h (AID 1091); conditions: higher = more signal, called active from +8 up or from −8 down; note: test concentration not given here
# [5] = biological target: Torsin-1A-interacting protein 2 (Homo sapiens) (UniProt Q8NFQ8); assay: LULL1 binders on small-molecule microarray, primary screen, cell lysate, human LULL1 lysate, 635/667 nm fluorescence (AID 1092); conditions: hLULL1 lysate binding, 635 nm fluorescence, higher = more signal;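 note: probe is lysate of COS7 cells overexpressing human LULL1; score merges per-feature 667 nm fluorescence with signal-to-noise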
# Torsin-1A-interacting protein 2 (Homo sapiens), sequence (Q8NFQ8 whole entry, looked up): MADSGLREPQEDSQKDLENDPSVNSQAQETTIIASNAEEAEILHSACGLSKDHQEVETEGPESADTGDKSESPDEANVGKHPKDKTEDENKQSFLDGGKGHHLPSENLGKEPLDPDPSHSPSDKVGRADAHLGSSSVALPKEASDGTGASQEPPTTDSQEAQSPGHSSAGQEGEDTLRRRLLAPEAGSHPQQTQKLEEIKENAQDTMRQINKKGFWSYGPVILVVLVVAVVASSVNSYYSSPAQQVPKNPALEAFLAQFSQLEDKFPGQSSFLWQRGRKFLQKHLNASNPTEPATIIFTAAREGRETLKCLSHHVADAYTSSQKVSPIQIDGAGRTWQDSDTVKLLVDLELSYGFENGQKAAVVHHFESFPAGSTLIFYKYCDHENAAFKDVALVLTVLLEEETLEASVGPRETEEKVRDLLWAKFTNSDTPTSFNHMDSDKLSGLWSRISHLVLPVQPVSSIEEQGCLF
# [6] = E. coli growth modulation, two-sided OD650, primary screen, E. coli filamentation project, strain DRC41, 24 h (AID 1093); conditions: OD650, 24 h, higher = more signal, called active from +8 up or from −8 down;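 note: MC1000 strain lacking acrAB efflux and sulA so SOS filamentation is blocked; test concentration not given here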
# [7] = small-molecule microarray binders of probe aLefty2, primary screen, biochemical, biotinylated probe, 635/667 nm fluorescence (AID 1094); conditions: higher = more signal;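 note: score merges spot fluorescence near 667 nm with spot signal-to-noise ratio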
# [8] = tested on: Noggin (protein binding on small-molecule microarray); assay: Noggin binders on small-molecule microarray, primary screen, biochemical, 635/667 nm fluorescence (AID 1095); conditions: 635 nm fluorescence, higher = more signal;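 note: score merges 667 nm feature fluorescence with signal to noise over triplicate slides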
# [9] = biological target: Neurogenic locus notch homolog protein 3 (Homo sapiens) (UniProt Q9UM47); assay: NOTCH3 binders on small-molecule microarray, primary screen, biochemical, 635/667 nm fluorescence (AID 1096); conditions: NOTCH3 binding, 635 nm fluorescence, higher = more signal
# Neurogenic locus notch homolog protein 3 (Homo sapiens), sequence (Q9UM47 whole entry, looked up): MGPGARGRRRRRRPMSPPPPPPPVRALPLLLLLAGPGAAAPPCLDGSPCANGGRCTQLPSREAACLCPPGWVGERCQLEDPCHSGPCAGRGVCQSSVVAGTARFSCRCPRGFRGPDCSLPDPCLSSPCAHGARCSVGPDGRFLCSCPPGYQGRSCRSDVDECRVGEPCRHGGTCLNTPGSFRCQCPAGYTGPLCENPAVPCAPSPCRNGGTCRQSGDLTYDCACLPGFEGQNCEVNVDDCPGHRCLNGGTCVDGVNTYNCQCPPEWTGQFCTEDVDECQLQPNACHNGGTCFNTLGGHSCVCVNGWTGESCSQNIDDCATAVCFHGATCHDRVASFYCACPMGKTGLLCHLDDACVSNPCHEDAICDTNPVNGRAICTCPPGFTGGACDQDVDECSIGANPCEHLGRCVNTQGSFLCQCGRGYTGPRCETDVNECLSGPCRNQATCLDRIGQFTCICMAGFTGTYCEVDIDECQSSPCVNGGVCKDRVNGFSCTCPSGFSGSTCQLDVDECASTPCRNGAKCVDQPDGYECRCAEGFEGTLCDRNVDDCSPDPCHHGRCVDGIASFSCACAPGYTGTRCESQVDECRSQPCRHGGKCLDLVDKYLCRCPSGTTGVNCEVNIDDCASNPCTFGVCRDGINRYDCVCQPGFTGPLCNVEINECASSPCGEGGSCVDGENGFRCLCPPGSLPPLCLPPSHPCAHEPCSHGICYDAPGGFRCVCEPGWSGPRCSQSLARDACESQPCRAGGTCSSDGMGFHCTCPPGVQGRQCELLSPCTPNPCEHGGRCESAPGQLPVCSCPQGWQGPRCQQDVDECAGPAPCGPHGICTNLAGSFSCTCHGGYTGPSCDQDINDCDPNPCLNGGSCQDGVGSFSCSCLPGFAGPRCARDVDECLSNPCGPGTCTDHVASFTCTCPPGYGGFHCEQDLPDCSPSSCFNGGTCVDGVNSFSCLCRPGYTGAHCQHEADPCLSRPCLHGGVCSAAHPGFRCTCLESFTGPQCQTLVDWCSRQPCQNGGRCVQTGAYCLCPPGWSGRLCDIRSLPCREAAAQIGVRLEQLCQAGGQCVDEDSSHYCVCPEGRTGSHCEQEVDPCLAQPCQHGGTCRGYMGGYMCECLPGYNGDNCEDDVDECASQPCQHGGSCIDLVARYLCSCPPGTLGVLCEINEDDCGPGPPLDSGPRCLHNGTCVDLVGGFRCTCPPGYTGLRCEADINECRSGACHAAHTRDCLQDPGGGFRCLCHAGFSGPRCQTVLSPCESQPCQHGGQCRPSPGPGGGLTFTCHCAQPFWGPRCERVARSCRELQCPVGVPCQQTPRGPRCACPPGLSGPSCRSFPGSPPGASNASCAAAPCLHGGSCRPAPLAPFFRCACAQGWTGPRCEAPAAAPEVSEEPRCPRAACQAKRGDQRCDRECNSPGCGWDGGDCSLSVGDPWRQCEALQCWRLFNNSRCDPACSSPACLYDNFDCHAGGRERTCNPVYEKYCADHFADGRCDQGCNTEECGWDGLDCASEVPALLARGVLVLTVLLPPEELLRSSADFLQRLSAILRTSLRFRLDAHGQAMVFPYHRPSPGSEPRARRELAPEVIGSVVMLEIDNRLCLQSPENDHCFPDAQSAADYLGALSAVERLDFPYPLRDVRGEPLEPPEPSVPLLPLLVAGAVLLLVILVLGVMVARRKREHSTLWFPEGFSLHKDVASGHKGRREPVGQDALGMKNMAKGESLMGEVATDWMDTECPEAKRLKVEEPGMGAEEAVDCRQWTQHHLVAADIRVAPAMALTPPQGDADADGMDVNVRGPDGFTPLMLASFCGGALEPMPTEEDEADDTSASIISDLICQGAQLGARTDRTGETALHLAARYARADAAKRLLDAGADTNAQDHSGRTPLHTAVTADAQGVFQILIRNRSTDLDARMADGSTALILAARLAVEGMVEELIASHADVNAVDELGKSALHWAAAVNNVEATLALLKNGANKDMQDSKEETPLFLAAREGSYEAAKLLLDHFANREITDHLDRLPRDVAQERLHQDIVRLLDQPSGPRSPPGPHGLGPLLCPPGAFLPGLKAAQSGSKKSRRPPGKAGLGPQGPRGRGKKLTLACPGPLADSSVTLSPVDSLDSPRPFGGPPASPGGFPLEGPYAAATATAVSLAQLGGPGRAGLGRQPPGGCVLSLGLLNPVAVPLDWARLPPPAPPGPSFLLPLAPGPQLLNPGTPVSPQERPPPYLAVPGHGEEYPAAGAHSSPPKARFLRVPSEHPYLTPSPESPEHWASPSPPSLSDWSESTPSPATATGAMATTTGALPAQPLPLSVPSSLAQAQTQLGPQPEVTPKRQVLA
# [10] = small-molecule microarray binders of probe aEGFR, primary screen, biochemical, biotinylated probe, 635/667 nm fluorescence (AID 1097); conditions: higher = more signal;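 note: probe is a biotinylated anti-EGFR antibody binding compounds printed on slides; score combines fluorescence near 667 nm and signal to noise of each spot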
# [11] = tested on: Plasmodium falciparum Sir2 (PF13_0152, Sir2A); assay: pfSir2 binders on small-molecule microarrays, primary screen, biochemical, small-molecule microarray, 635 nm fluorescence (AID 1098); conditions: small-molecule microarray binding, fluorescence 635 nm; higher = more signal;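 note: score merges spot fluorescence intensity with its signal-to-noise ratio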
# [12] = small-molecule microarray binders of probe aDKK1, primary screen, biochemical, biotinylated probe, 635/667 nm fluorescence (AID 1099); conditions: higher = more signal;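 note: score merges 667nm spot fluorescence with signal to noise across triplicate slides; reference of the scale not given here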
# [13] = small-molecule microarray binders of probe aCHRDL2, primary screen, biochemical, biotinylated probe, 635/667 nm fluorescence (AID 1100); conditions: higher = more signal
# [14] = splicing luciferase reporter signal modulators, primary screen, spliceosome inhibition project, cell-based, HEK293, splice +/- reporter (AID 1101); conditions: luminescence, 24 h, higher = more signal, called active from +8 up or from −8 down;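 note: HEK293 cells carrying a splicing-competent luciferase reporter gene; test concentration not given here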
# [15] = biological target: Fibroblast growth factor 10 (Homo sapiens) (UniProt O15520); assay: FGF10 binders on small-molecule microarrays, primary screen, biochemical, small-molecule microarray, 635 nm fluorescence (AID 1102); conditions: FGF10 binding, fluorescence 635 nm, higher = more signal
# Fibroblast growth factor 10 (Homo sapiens), sequence (O15520 whole entry, looked up): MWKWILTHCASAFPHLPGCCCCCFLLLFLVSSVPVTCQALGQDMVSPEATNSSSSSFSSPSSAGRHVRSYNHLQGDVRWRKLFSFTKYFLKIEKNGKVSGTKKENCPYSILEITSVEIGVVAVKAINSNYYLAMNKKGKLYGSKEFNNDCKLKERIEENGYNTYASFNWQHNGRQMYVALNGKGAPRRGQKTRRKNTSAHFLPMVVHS
# [16] = tested on: glycogen synthase kinase-3 (GSK3A per assay name; protocol says GSK3B); assay: GSK3 binders on small-molecule microarrays, primary screen, biochemical, small-molecule microarray, 635 nm fluorescence, GSK3A (AID 1103); conditions: small-molecule microarray binding, fluorescence 635 nm; higher = more signal; note: the record names both GSK3A and GSK3B
# [17] = biological target: Epidermal growth factor receptor (Homo sapiens) (UniProt P00533); assay: EGFR binders on small-molecule microarrays, primary screen, biochemical, small-molecule microarray, 635 nm fluorescence (AID 1104); conditions: EGFR binding, higher = more signal;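 note: score merges 667 nm emission intensity with spot signal to noise over triplicate slides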
# Epidermal growth factor receptor (Homo sapiens), sequence (P00533 whole entry, looked up): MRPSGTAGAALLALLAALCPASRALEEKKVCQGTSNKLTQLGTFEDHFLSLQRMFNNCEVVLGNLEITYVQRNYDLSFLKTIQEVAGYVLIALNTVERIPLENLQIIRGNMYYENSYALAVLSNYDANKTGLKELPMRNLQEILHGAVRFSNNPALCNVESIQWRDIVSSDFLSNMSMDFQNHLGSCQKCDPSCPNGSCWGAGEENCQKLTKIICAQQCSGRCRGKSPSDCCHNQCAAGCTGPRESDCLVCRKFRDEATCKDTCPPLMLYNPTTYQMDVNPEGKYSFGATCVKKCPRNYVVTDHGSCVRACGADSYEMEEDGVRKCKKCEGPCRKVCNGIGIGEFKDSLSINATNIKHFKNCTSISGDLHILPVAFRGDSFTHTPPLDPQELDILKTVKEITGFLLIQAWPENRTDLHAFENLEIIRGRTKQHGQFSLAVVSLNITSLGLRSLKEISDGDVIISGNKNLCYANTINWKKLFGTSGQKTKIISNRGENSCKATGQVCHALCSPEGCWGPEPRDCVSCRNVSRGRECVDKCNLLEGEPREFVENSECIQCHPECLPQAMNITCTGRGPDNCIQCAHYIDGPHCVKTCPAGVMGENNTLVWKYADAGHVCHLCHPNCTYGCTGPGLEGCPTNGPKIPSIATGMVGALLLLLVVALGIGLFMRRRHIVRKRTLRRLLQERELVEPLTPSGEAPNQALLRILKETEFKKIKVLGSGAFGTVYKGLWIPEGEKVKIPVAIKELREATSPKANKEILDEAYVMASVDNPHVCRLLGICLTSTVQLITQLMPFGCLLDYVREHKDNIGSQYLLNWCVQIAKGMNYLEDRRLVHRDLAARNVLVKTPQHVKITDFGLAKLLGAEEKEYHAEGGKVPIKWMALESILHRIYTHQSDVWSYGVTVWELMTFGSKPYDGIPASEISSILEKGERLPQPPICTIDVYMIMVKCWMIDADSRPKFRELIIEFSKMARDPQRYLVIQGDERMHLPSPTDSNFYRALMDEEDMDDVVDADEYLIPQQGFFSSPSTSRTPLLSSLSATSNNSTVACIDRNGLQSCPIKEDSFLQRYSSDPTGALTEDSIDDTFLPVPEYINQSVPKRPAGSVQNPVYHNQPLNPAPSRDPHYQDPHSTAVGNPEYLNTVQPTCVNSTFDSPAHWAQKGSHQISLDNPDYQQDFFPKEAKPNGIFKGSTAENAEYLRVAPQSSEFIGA
# [18] = biological target: Follistatin-related protein 3 (Homo sapiens) (UniProt O95633); assay: FSTL3 binders on small-molecule microarrays, primary screen, biochemical, small-molecule microarray, 635 nm fluorescence (AID 1105); conditions: FSTL3 binding, higher = more signal;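 note: score merges emission near 667 nm and signal to noise per printed spot across three slides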
# Follistatin-related protein 3 (Homo sapiens), sequence (O95633 whole entry, looked up): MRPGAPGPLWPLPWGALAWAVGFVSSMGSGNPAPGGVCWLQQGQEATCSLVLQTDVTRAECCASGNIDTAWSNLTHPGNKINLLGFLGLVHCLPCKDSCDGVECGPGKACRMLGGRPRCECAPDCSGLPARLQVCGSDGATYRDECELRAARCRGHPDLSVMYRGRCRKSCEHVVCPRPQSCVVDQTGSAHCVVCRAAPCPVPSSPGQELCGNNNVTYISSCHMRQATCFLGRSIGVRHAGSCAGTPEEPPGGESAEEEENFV
# [19] = biological target: Dickkopf-related protein 1 (Homo sapiens) (UniProt O94907); assay: DKK1 binders on small-molecule microarrays, primary screen, biochemical, small-molecule microarray, 635 nm fluorescence scan (AID 1106); conditions: DKK1 binding, higher = more signal;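 note: score merges emission near 667 nm with signal to noise over three replicate slides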
# Dickkopf-related protein 1 (Homo sapiens), sequence (O94907 whole entry, looked up): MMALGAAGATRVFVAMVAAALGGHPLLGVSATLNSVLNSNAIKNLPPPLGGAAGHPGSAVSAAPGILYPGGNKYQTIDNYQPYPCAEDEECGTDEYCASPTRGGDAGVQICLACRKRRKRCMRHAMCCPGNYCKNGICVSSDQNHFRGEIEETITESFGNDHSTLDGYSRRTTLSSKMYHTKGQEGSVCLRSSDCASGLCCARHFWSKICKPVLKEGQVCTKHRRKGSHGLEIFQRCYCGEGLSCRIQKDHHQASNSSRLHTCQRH
# [20] = tested on: Inhibin beta A chain (activin A); assay: INHBA (activin A) binders on microarrays, primary screen, biochemical, small-molecule microarray, 635 nm fluorescence scan (AID 1107); conditions: small-molecule microarray binding, higher = more signal;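 note: mouse activin A protein probed at 4.33 µg/mL on printed slides; score merges bound-protein fluorescence near 667 nm with spot signal-to-noise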
smiles,measurement,setting,value
Cc1ccc(S(=O)(=O)NC(CCc2ccccc2)CC(=O)C(C)(C)C)cc1 (stereo not given),composite z-score,[1],1.09
same,z-score,[2],-1.18 (inactive)
same,z-score,[3],-1.76 (inactive)
same,z-score,[4],0.269 (inactive)
same,composite z-score,[5],0.69
same,z-score,[6],0.361 (inactive)
same,composite z-score,[7],0.422
same,composite z-score,[8],0.409
same,composite z-score,[9],1.14
same,composite z-score,[10],0.045
same,composite z-score,[11],0.491
same,composite z-score,[12],-0.32
same,composite z-score,[13],-0.459
same,z-score,[14],-0.327 (inactive)
same,composite z-score,[15],0.465
same,composite z-score,[16],0.667
same,composite z-score,[17],0.589
same,composite z-score,[18],0.758
same,composite z-score,[19],0.661
same,composite z-score,[20],-0.114
CCOC(=O)[C@H](CC(C)C)NC(=O)CCC1CC(OC(=O)NCc2ccc3c(c2)OCO3)CC2(CCCC(COC(=O)NCC(c3ccccc3)c3ccccc3)O2)O1 (stereo not given in full),composite z-score,[1],0.915
same,z-score,[2],0.417 (inactive)
same,z-score,[3],0.707 (inactive)
same,z-score,[4],0.34 (inactive)
same,composite z-score,[5],1.6
same,z-score,[6],0.344 (inactive)
same,composite z-score,[7],-0.145
same,composite z-score,[8],0.617
same,composite z-score,[9],0.79
same,composite z-score,[10],-0.0177
same,composite z-score,[11],0.517
same,composite z-score,[12],-0.445
same,composite z-score,[13],-0.491
same,z-score,[14],0.907 (inactive)
same,composite z-score,[15],0.685
same,composite z-score,[16],0.206
same,composite z-score,[17],-0.519
same,composite z-score,[18],0.503
same,composite z-score,[19],0.0925
same,composite z-score,[20],0.155
CC[C@@H](c1ccccc1)n1c(=O)n2n(c1=O)[C@H]1[C@H](O)[C@@H]3O[C@@H]3C(=O)[C@H]1CC2,composite z-score,[1],0.342
same,z-score,[2],-0.0637 (inactive)
same,z-score,[3],-2.45 (inactive)
same,z-score,[4],-0.0584 (inactive)
same,composite z-score,[5],0.396
same,z-score,[6],0.473 (inactive)
same,composite z-score,[7],0.444
same,composite z-score,[8],0.417
same,composite z-score,[9],0.285
same,composite z-score,[10],-0.0431
same,composite z-score,[11],1.23
same,composite z-score,[12],-0.245
same,composite z-score,[13],-0.717
same,z-score,[14],0.797 (inactive)
same,composite z-score,[15],0.427
same,composite z-score,[16],0.417
same,composite z-score,[17],0.489
same,composite z-score,[18],0.32
same,composite z-score,[19],0.466
same,composite z-score,[20],0.384
CCOC(=O)[C@H](Cc1ccccc1)NC(=O)CCC1CC(OC(=O)NCc2cccc3ccccc23)CC2(CCCC(COC(=O)NCc3ccccc3)O2)O1 (stereo not given in full),composite z-score,[1],1.04
same,z-score,[2],-2.28 (inactive)
same,z-score,[3],-2.51 (inactive)
same,z-score,[4],-0.414 (inactive)
same,composite z-score,[5],0.728
same,z-score,[6],-1.42 (inactive)
same,composite z-score,[7],-0.0931
same,composite z-score,[8],0.547
same,composite z-score,[9],0.955
same,composite z-score,[10],-0.142
same,composite z-score,[11],0.388
same,composite z-score,[12],-0.208
same,composite z-score,[13],-0.285
same,z-score,[14],-2.41 (inactive)
same,composite z-score,[15],0.286
same,composite z-score,[16],-0.231
same,composite z-score,[17],0.173
same,composite z-score,[18],0.689
same,composite z-score,[19],0.223
same,composite z-score,[20],0.103
CCOC(=O)[C@H](CC(C)C)NC(=O)CCC1CC(OC(=O)NCCc2ccc(F)cc2)CC2(CCCC(COC(=O)NCCOc3ccccc3)O2)O1 (stereo not given in full),composite z-score,[1],1.56
same,z-score,[2],0.407 (inactive)
same,z-score,[3],0.374 (inactive)
same,z-score,[4],-0.445 (inactive)
same,composite z-score,[5],2.21
same,z-score,[6],-0.552 (inactive)
same,composite z-score,[7],-0.0965
same,composite z-score,[8],0.676
same,composite z-score,[9],1.11
same,composite z-score,[10],-0.0828
same,composite z-score,[11],1.4
same,composite z-score,[12],-0.0843
same,composite z-score,[13],-0.545
same,z-score,[14],0.119 (inactive)
same,composite z-score,[15],0.989
same,composite z-score,[16],0.508
same,composite z-score,[17],0.672
same,composite z-score,[18],1.1
same,composite z-score,[19],1.52
same,composite z-score,[20],-0.0219
CCOC(=O)[C@H](Cc1ccccc1)NC(=O)CCC1CC(OC(=O)NCc2cccc3ccccc23)CC2(CCCC(COC(=O)NCC(c3ccccc3)c3ccccc3)O2)O1 (stereo not given in full),composite z-score,[1],1.5
same,z-score,[2],-0.803 (inactive)
same,z-score,[3],-0.463 (inactive)
same,z-score,[4],-1.07 (inactive)
same,composite z-score,[5],1.17
same,z-score,[6],-1.09 (inactive)
same,composite z-score,[7],-0.147
same,composite z-score,[8],0.504
same,composite z-score,[9],0.851
same,composite z-score,[10],0.0117
same,composite z-score,[11],0.812
same,composite z-score,[12],0.127
same,composite z-score,[13],-0.464
same,z-score,[14],-1.21 (inactive)
same,composite z-score,[15],0.684
same,composite z-score,[16],0.588
same,composite z-score,[17],0.356
same,composite z-score,[18],0.501
same,composite z-score,[19],0.37
same,composite z-score,[20],0.0413
CC(C)CON=C1C[C@@H](O)[C@@H](O)[C@@H]2[C@@H]3C(=O)N(C[C@@H]4CCCO4)C(=O)[C@@H]3CC[C@@H]12,composite z-score,[1],0.242
same,z-score,[2],-1.49 (inactive)
same,z-score,[3],0.283 (inactive)
same,z-score,[4],-0.625 (inactive)
same,composite z-score,[5],1.38
same,z-score,[6],1.27 (inactive)
same,composite z-score,[7],-0.209
same,composite z-score,[8],0.262
same,composite z-score,[9],-0.435
same,composite z-score,[10],-0.22
same,composite z-score,[11],0.0599
same,composite z-score,[12],0.52
same,composite z-score,[13],0.0562
same,z-score,[14],0.926 (inactive)
same,composite z-score,[15],-0.231
same,composite z-score,[16],-0.622
same,composite z-score,[17],-0.151
same,composite z-score,[18],-0.336
same,composite z-score,[19],-0.554
same,composite z-score,[20],-0.148
COCCNC(=O)OCC1CCCC2(CC(OC(=O)NCc3ccc4c(c3)OCO4)CC(CCC(=O)N[C@@H](C)C(=O)OC)O2)O1 (stereo not given in full),composite z-score,[1],1.52
same,z-score,[2],-0.05 (inactive)
same,z-score,[3],1.02 (inactive)
same,z-score,[4],-0.62 (inactive)
same,composite z-score,[5],1.55
same,z-score,[6],-0.427 (inactive)
same,composite z-score,[7],-0.161
same,composite z-score,[8],0.54
same,composite z-score,[9],1.1
same,composite z-score,[10],-0.0286
same,composite z-score,[11],0.742
same,composite z-score,[12],-0.205
same,composite z-score,[13],-0.634
same,z-score,[14],0.442 (inactive)
same,composite z-score,[15],0.696
same,composite z-score,[16],0.953
same,composite z-score,[17],0.696
same,composite z-score,[18],1.31
same,composite z-score,[19],0.518
same,composite z-score,[20],0.0253
CCOC(=O)[C@H](Cc1ccccc1)NC(=O)OC1CC(CCC2CC(CC)=NO2)OC2(CCCC(COC(=O)NCCC(C)C)O2)C1 (stereo not given in full),composite z-score,[1],1.19
same,z-score,[2],-0.764 (inactive)
same,z-score,[3],0.595 (inactive)
same,z-score,[4],0.344 (inactive)
same,composite z-score,[5],1.44
same,z-score,[6],1.11 (inactive)
same,composite z-score,[7],-0.147
same,composite z-score,[8],0.322
same,composite z-score,[9],-0.0258
same,composite z-score,[10],-0.0721
same,composite z-score,[11],0.328
same,composite z-score,[12],-0.246
same,composite z-score,[13],-0.264
same,z-score,[14],0.667 (inactive)
same,composite z-score,[15],0.848
same,composite z-score,[16],0.207
same,composite z-score,[17],0.0954
same,composite z-score,[18],-0.127
same,composite z-score,[19],0.0585
same,composite z-score,[20],-0.415
